Measurements published in PubChem BioAssay AID1159580 (chemical genetic matrix, 2015).
Out of some 5,500 compounds screened, about 2,000 (36%) were called active. Inconclusive results (about 18%) are left out. No stated cut-off is given here; in the data, active means normalized growth mostly below about 0.91 (no sharp cut-off); inconclusive means no clear call, values can overlap the other calls; inactive means mostly above about 0.92. Some of the results follow.

Assay: chemical genetic growth profiling, strain panel (AID 1159580);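 further: tested at 20 µM; growth read once vehicle control cultures reached saturation at 30 °C; 1 = growth at the plate median or of vehicle wells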
Conditions: growth OD

Measured: normalized growth

CC1CC2C3CCC4=CC(=O)C=C[C@]4(C)[C@@]3(F)[C@@H](O)C[C@]2(C)[C@@]1(O)C(=O)CO (stereo partly drawn)
inactive: S. cerevisiae deletion strains, locus YAL013W, strain DEP1, stronger effect = lower value 0.995 | S. cerevisiae deletion strains, locus YAL021C, strain ccr4, stronger effect = lower value 0.974 | S. cerevisiae deletion strains, locus YAL026C, strain drs2, stronger effect = lower value 0.987 | S. cerevisiae deletion strains, locus YAL030W, strain snc1, stronger effect = lower value 0.96 | S. cerevisiae deletion strains, locus YBL061C, strain skt5, stronger effect = lower value 0.99 | S. cerevisiae deletion strains, locus YBR009C, strain hhf1, stronger effect = lower value 1.03 | S. cerevisiae deletion strains, locus YBR021W, strain FUR4, stronger effect = lower value 0.984 | S. cerevisiae deletion strains, locus YBR023C, strain chs3, stronger effect = lower value 0.983 | S. cerevisiae deletion strains, locus YBR171W, strain sec66, stronger effect = lower value 0.982 | S. cerevisiae deletion strains, locus YBR229C, strain ROT2, stronger effect = lower value 0.989 | S. cerevisiae deletion strains, locus YBR231C, strain swc5, stronger effect = lower value 1.06 | S. cerevisiae deletion strains, locus YBR279W, strain paf1, stronger effect = lower value 1 | S. cerevisiae deletion strains, locus YCL011C, strain gbp2, stronger effect = lower value 0.954 | S. cerevisiae deletion strains, locus YCL016C, strain dcc1, stronger effect = lower value 0.978 | S. cerevisiae deletion strains, locus YCL029C, strain bik1, stronger effect = lower value 0.979 | S. cerevisiae deletion strains, locus YCL061C, strain MRC1, stronger effect = lower value 0.995 | S. cerevisiae deletion strains, locus YCL069W, strain vba3, stronger effect = lower value 0.995 | S. cerevisiae deletion strains, locus YCR088W, strain abp1, stronger effect = lower value 0.996 | S. cerevisiae deletion strains, locus YDL005C, strain med2, stronger effect = lower value 0.973 | S. cerevisiae deletion strains, locus YDL035C, strain GPR1, stronger effect = lower value 1.03 | S. cerevisiae deletion strains, locus YDL040C, strain nat1, stronger effect = lower value 0.975 | S. cerevisiae deletion strains, locus YDL074C, strain BRE1, stronger effect = lower value 0.979 | S. cerevisiae deletion strains, locus YDL101C, strain DUN1, stronger effect = lower value 0.976 | S. cerevisiae deletion strains, locus YDL185W, strain tfp1, stronger effect = lower value 0.982 | S. cerevisiae deletion strains, locus YDL192W, strain arf1, stronger effect = lower value 0.974 | S. cerevisiae deletion strains, locus YDR001C, strain nth1, stronger effect = lower value 0.988 | S. cerevisiae deletion strains, locus YDR069C, strain doa4, stronger effect = lower value 0.979 | S. cerevisiae deletion strains, locus YDR101C, strain arx1, stronger effect = lower value 0.984 | S. cerevisiae deletion strains, locus YDR137W, strain rgp1, stronger effect = lower value 0.987 | S. cerevisiae deletion strains, locus YDR159W, strain sac3, stronger effect = lower value 1.01 | S. cerevisiae deletion strains, locus YDR162C, strain NBP2, stronger effect = lower value 1.02 | S. cerevisiae deletion strains, locus YDR195W, strain ref2 0.99 | S. cerevisiae deletion strains, locus YDR297W, strain sur2, stronger effect = lower value 0.995 | S. cerevisiae deletion strains, locus YDR318W, strain mcm21, stronger effect = lower value 0.983 | S. cerevisiae deletion strains, locus YDR334W, strain swr1, stronger effect = lower value 0.976 | S. cerevisiae deletion strains, locus YDR335W, strain msn5, stronger effect = lower value 0.984 | S. cerevisiae deletion strains, locus YDR388W, stronger effect = lower value 0.968 | S. cerevisiae deletion strains, locus YDR392W, strain spt3, stronger effect = lower value 0.904 | S. cerevisiae deletion strains, locus YDR502C, strain sam2, stronger effect = lower value 0.991 | S. cerevisiae deletion strains, locus YEL003W, strain gim4, stronger effect = lower value 0.963 | S. cerevisiae deletion strains, locus YEL037C, strain rad23, stronger effect = lower value 0.976 | S. cerevisiae deletion strains, locus YEL061C, strain CIN8 (second series), stronger effect = lower value 0.988 | S. cerevisiae deletion strains, locus YEL061C, strain CIN8, stronger effect = lower value 0.994 | S. cerevisiae deletion strains, locus YER015W, strain faa2, stronger effect = lower value 0.991 | S. cerevisiae deletion strains, locus YER016W, strain bim1, stronger effect = lower value 0.95 | S. cerevisiae deletion strains, locus YER110C, stronger effect = lower value 0.958 | S. cerevisiae deletion strains, locus YER111C, strain swi4, stronger effect = lower value 0.983 | S. cerevisiae deletion strains, locus YER155C, strain BEM2 (second series), stronger effect = lower value 1.03 | S. cerevisiae deletion strains, locus YER155C, strain BEM2, stronger effect = lower value 0.984 | S. cerevisiae deletion strains, locus YER167W, strain BCK2, stronger effect = lower value 1 | S. cerevisiae deletion strains, locus YFR010W, strain ubp6, stronger effect = lower value 1.01 | S. cerevisiae deletion strains, locus YGL078C, strain dbp3, stronger effect = lower value 0.971 | S. cerevisiae deletion strains, locus YGL086W, strain mad1, stronger effect = lower value 0.98 | S. cerevisiae deletion strains, locus YGL167C, strain pmr1, stronger effect = lower value 0.983 | S. cerevisiae deletion strains, locus YGL173C, strain kem1, stronger effect = lower value 0.979 | S. cerevisiae deletion strains, locus YGL227W, strain vid30, stronger effect = lower value 0.999 | S. cerevisiae deletion strains, locus YGL240W, strain doc1, stronger effect = lower value 1.01 | S. cerevisiae deletion strains, locus YGL248W, strain PDE1, stronger effect = lower value 0.98 | S. cerevisiae deletion strains, locus YGL253W, strain hxk2, stronger effect = lower value 0.974 | S. cerevisiae deletion strains, locus YGR135W, strain pre9, stronger effect = lower value 0.969 | S. cerevisiae deletion strains, locus YGR229C, strain SMI1, stronger effect = lower value 1.02 | S. cerevisiae deletion strains, locus YGR252W, strain gcn5, stronger effect = lower value 1.02 | S. cerevisiae deletion strains, locus YHR013C, strain ard1, stronger effect = lower value 0.954 | S. cerevisiae deletion strains, locus YHR027C, strain rpn1, stronger effect = lower value 0.992 | S. cerevisiae deletion strains, locus YHR030C, strain SLT2, stronger effect = lower value 0.99 | S. cerevisiae deletion strains, locus YHR079C, strain IRE1 (second series), stronger effect = lower value 0.965 | S. cerevisiae deletion strains, locus YHR094C, strain hxt1, stronger effect = lower value 0.97 | S. cerevisiae deletion strains, locus YHR129C, strain ARP1, stronger effect = lower value 0.993 | S. cerevisiae deletion strains, locus YHR142W, strain chs7, stronger effect = lower value 0.959 | S. cerevisiae deletion strains, locus YHR200W, strain rpn10, stronger effect = lower value 0.983 | S. cerevisiae deletion strains, locus YIL066C, strain RNR3, stronger effect = lower value 1 | S. cerevisiae deletion strains, locus YIL073C, strain SPO22, stronger effect = lower value 0.972 | S. cerevisiae deletion strains, locus YIL125W, strain kgd1, stronger effect = lower value 0.963 | S. cerevisiae deletion strains, locus YIR030C, strain dcg1, stronger effect = lower value 0.965 | S. cerevisiae deletion strains, locus YJL092W, strain hpr5, stronger effect = lower value 0.963 | S. cerevisiae deletion strains, locus YJL095W, strain BCK1 (second series), stronger effect = lower value 0.945 | S. cerevisiae deletion strains, locus YJL095W, strain BCK1, stronger effect = lower value 0.96 | S. cerevisiae deletion strains, locus YJL115W, strain asf1, stronger effect = lower value 0.976 | S. cerevisiae deletion strains, locus YJL129C, strain trk1, stronger effect = lower value 0.965 | S. cerevisiae deletion strains, locus YJL134W, strain LCB3, stronger effect = lower value 0.99 | S. cerevisiae deletion strains, locus YJL154C, strain vps35, stronger effect = lower value 0.966 | S. cerevisiae deletion strains, locus YJL164C, strain tpk1, stronger effect = lower value 1 | S. cerevisiae deletion strains, locus YJL166W, strain qcr8, stronger effect = lower value 1 | S. cerevisiae deletion strains, locus YJL168C, strain set2, stronger effect = lower value 0.966 | S. cerevisiae deletion strains, locus YJL187C, strain SWE1 (second series), stronger effect = lower value 0.982 | S. cerevisiae deletion strains, locus YJR043C, strain POL32, stronger effect = lower value 1.04 | S. cerevisiae deletion strains, locus YKL009W, strain mrt4, stronger effect = lower value 0.963 | S. cerevisiae deletion strains, locus YKL068W, stronger effect = lower value 0.987 | S. cerevisiae deletion strains, locus YKL085W, strain MDH1 (second series), stronger effect = lower value 0.985 | S. cerevisiae deletion strains, locus YKL085W, strain MDH1, stronger effect = lower value 0.985 | S. cerevisiae deletion strains, locus YKL160W, strain elf1, stronger effect = lower value 0.943 | S. cerevisiae deletion strains, locus YKR001C, strain vps1, stronger effect = lower value 0.968 | S. cerevisiae deletion strains, locus YKR026C, strain gcn3, stronger effect = lower value 0.993 | S. cerevisiae deletion strains, locus YKR091W, strain srl3, stronger effect = lower value 0.97 | S. cerevisiae deletion strains, locus YLL001W, strain dnm1, stronger effect = lower value 1.01 | S. cerevisiae deletion strains, locus YLL026W, stronger effect = lower value 0.997 | S. cerevisiae deletion strains, locus YLL041C, strain sdh2, stronger effect = lower value 0.96 | S. cerevisiae deletion strains, locus YLR027C, strain aat2, stronger effect = lower value 0.997 | S. cerevisiae deletion strains, locus YLR039C, strain RIC1, stronger effect = lower value 0.991 | S. cerevisiae deletion strains, locus YLR058C, strain SHM2, stronger effect = lower value 0.984 | S. cerevisiae deletion strains, locus YLR102C, strain apc9, stronger effect = lower value 0.982 | S. cerevisiae deletion strains, locus YLR221C, strain rsa3, stronger effect = lower value 1.01 | S. cerevisiae deletion strains, locus YLR258W, strain gsy2, stronger effect = lower value 0.962 | S. cerevisiae deletion strains, locus YLR262C, strain YPT6 (second series), stronger effect = lower value 0.985 | S. cerevisiae deletion strains, locus YLR262C, strain YPT6, stronger effect = lower value 0.986 | S. cerevisiae deletion strains, locus YLR268W, strain sec22, stronger effect = lower value 0.965 | S. cerevisiae deletion strains, locus YLR320W, strain mms22, stronger effect = lower value 1.01 | S. cerevisiae deletion strains, locus YLR330W, strain CHS5, stronger effect = lower value 0.99 | S. cerevisiae deletion strains, locus YLR342W, strain FKS1 (second series), stronger effect = lower value 1.02 | S. cerevisiae deletion strains, locus YLR342W, strain FKS1, stronger effect = lower value 0.977 | S. cerevisiae deletion strains, locus YLR357W, strain rsc2, stronger effect = lower value 0.994 | S. cerevisiae deletion strains, locus YLR370C, strain arc18, stronger effect = lower value 0.99 | S. cerevisiae deletion strains, locus YLR371W, strain rom2, stronger effect = lower value 0.96 | S. cerevisiae deletion strains, locus YLR384C, strain iki3, stronger effect = lower value 1.01 | S. cerevisiae deletion strains, locus YLR418C, strain cdc73, stronger effect = lower value 0.974 | S. cerevisiae deletion strains, locus YML016C, strain PPZ1, stronger effect = lower value 0.989 | S. cerevisiae deletion strains, locus YML032C, strain rad52, stronger effect = lower value 0.981 | S. cerevisiae deletion strains, locus YML120C, strain ndi1, stronger effect = lower value 0.979 | S. cerevisiae deletion strains, locus YML124C, strain tub3, stronger effect = lower value 0.973 | S. cerevisiae deletion strains, locus YMR058W, strain fet3, stronger effect = lower value 0.988 | S. cerevisiae deletion strains, locus YMR078C, strain ctf18, stronger effect = lower value 0.958 | S. cerevisiae deletion strains, locus YMR125W, strain sto1, stronger effect = lower value 0.97 | S. cerevisiae deletion strains, locus YMR129W, stronger effect = lower value 0.975 | S. cerevisiae deletion strains, locus YMR205C, strain PFK2, stronger effect = lower value 1.01 | S. cerevisiae deletion strains, locus YMR223W, strain ubp8, stronger effect = lower value 0.977 | S. cerevisiae deletion strains, locus YMR231W, strain pep5, stronger effect = lower value 0.987 | S. cerevisiae deletion strains, locus YMR263W, strain SAP30, stronger effect = lower value 0.979 | S. cerevisiae deletion strains, locus YMR307W, strain GAS1, stronger effect = lower value 1.03 | S. cerevisiae deletion strains, locus YNL067W, strain RPL9B, stronger effect = lower value 0.961 | S. cerevisiae deletion strains, locus YNL071W, strain lat1, stronger effect = lower value 0.993 | S. cerevisiae deletion strains, locus YNL128W, strain TEP1, stronger effect = lower value 0.973 | S. cerevisiae deletion strains, locus YNL153C, strain GIM3, stronger effect = lower value 0.981 | S. cerevisiae deletion strains, locus YNL209W, strain ssb2, stronger effect = lower value 0.98 | S. cerevisiae deletion strains, locus YNL233W, strain BNI4, stronger effect = lower value 0.965 | S. cerevisiae deletion strains, locus YNL248C, strain rpa49, stronger effect = lower value 0.907 | S. cerevisiae deletion strains, locus YNL250W, strain rad50, stronger effect = lower value 0.962 | S. cerevisiae deletion strains, locus YNL271C, strain bni1, stronger effect = lower value 0.962 | S. cerevisiae deletion strains, locus YNL298W, strain CLA4, stronger effect = lower value 0.966 | S. cerevisiae deletion strains, locus YNL307C, strain MCK1, stronger effect = lower value 0.981 | S. cerevisiae deletion strains, locus YNL322C, strain KRE1 (second series), stronger effect = lower value 0.96 | S. cerevisiae deletion strains, locus YNR049C, strain mso1, stronger effect = lower value 0.968 | S. cerevisiae deletion strains, locus YNR052C, strain pop2, stronger effect = lower value 0.966 | S. cerevisiae deletion strains, locus YOL012C, strain htz1 0.786 | S. cerevisiae deletion strains, locus YOL147C, strain pex11, stronger effect = lower value 0.971 | S. cerevisiae deletion strains, locus YOR001W, strain rrp6, stronger effect = lower value 1.04 | S. cerevisiae deletion strains, locus YOR061W, strain CKA2, stronger effect = lower value 0.993 | S. cerevisiae deletion strains, locus YOR069W, strain VPS5, stronger effect = lower value 0.986 | S. cerevisiae deletion strains, locus YOR070C, strain gyp1, stronger effect = lower value 0.988 | S. cerevisiae deletion strains, locus YOR080W, strain dia2, stronger effect = lower value 0.957 | S. cerevisiae deletion strains, locus YOR083W, strain WHI5, stronger effect = lower value 0.914 | S. cerevisiae deletion strains, locus YOR106W, strain vam3, stronger effect = lower value 0.942 | S. cerevisiae deletion strains, locus YOR136W, strain idh2, stronger effect = lower value 0.986 | S. cerevisiae deletion strains, locus YOR144C, strain elg1, stronger effect = lower value 0.972 | S. cerevisiae deletion strains, locus YOR184W, strain ser1, stronger effect = lower value 0.979 | S. cerevisiae deletion strains, locus YOR265W, strain rbl2, stronger effect = lower value 0.989 | S. cerevisiae deletion strains, locus YOR270C, strain vph1, stronger effect = lower value 0.939 | S. cerevisiae deletion strains, locus YOR290C, strain snf2, stronger effect = lower value 0.962 | S. cerevisiae deletion strains, locus YOR316C, strain cot1, stronger effect = lower value 0.98 | S. cerevisiae deletion strains, locus YPL051W, strain arl3, stronger effect = lower value 0.992 | S. cerevisiae deletion strains, locus YPL078C, strain atp4, stronger effect = lower value 0.953 | S. cerevisiae deletion strains, locus YPL106C, strain sse1, stronger effect = lower value 0.982 | S. cerevisiae deletion strains, locus YPL240C, strain hsp82, stronger effect = lower value 1.01 | S. cerevisiae deletion strains, locus YPR119W, strain clb2, stronger effect = lower value 0.973 | S. cerevisiae deletion strains, locus YPR141C, strain kar3, stronger effect = lower value 0.961 | S. cerevisiae deletion strains, locus YPR163C, strain tif3, stronger effect = lower value 0.981 | S. cerevisiae deletion strains, locus YPR167C, strain met16, stronger effect = lower value 0.962 | S. cerevisiae deletion strains, strain wtn01, stronger effect = lower value 0.963 | S. cerevisiae strains, strain wild type, stronger effect = lower value 0.995
